Compounds with a hit are over-represented: about 5.7% of the library has one in this group of screens.
hcDAF12 agonist – H. contortus DAF-12 nuclear receptor activators, primary screen, cell-based, luminescence, HEK293, lit1-tk-luc reporter; HEK293 hcDAF-12 lit1-tk-luc reporter; 0% DMSO, 100% Δ7-dafachronic acid; activation, % at 6.8 µM; 370,000 tested, 1.4% active;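 active = activation above the mean of all tested compounds plus 3 SD, cut at about 5.5% in these data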
ssDAF-12 act – S. stercoralis DAF-12 nuclear receptor activators, primary screen, cell-based, luminescence, HEK293, GRIP1 co-expression, lit1-tk-luc. HEK293 ssDAF-12/GRIP1 lit1-tk-luc reporter; % of 3 µM dafachronic acid response. activation, % at 6.8 µM. 370,000 tested, 1% active. AID 652126, 2013;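 active = activation above the mean over all tested compounds plus 3 SD, cut at about 0.9% in these data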
AHR activator – AHR activators, primary screen, cell-based, luminescence, luciferase reporter, human | AHR-responsive luciferase reporter cells | activation, % at 5 µM | 320,000 tested, 2.5% active; in the data active = activation above about 47%
hgDAF12 agonist – H. glycines DAF-12 receptor agonists, primary screen, cell-based, luminescence, HEK293, GAL4 fusion, UAS-luciferase; HEK293 GAL4-hgDAF12 UAS-luciferase reporter, agonist luminescence; normalized to butyrate control; Nuclear hormone receptor DAF-12 (Heterodera glycines), GAL4 fusion; activation, % at 6.8 µM; 370,000 tested, 1.8% active;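 active = activation above a cutoff set at the mean of all screened compounds plus 3 SD, cut at about 10% in these data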
DAX1 inh-1 – DAX1 (NR0B1) inhibitors on StAR promoter, primary screen, cell-based, luminescence, SF-1 (NR5A1), full-length DAX-1; HEK293T StAR-luciferase reporter, SF-1/DAX-1 repression relief; inhibition, % at 6.8 µM; 370,000 tested, 1.1% active; AID 652010, 2013;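 active = inhibition above the mean over all tested compounds plus 3 SD, cut at about 3.6% in these data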;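 note: higher inhibition means more luminescence from relief of DAX-1 repression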
DAX1 inh-2 – DAX1 (NR0B1) inhibitors, primary screen, cell-based, HEK293, Gal4-DAX1, luciferase luminescence; 340,000 tested, 0.99% active; Nuclear receptor subfamily 0 group B member 1 (Homo sapiens), P51843; inhibition, % at 6.75 µM; HEK293 Gal4-DAX1 luciferase reporter; AID 504766, 2011;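 active = inhibition above the mean over all tested compounds plus 3 SD, cut at about 4.2% in these data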;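 note: inhibition shows as a rise in luminescence from relieved DAX1 repression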
Target sequence (P51843 207-470 limits assumed): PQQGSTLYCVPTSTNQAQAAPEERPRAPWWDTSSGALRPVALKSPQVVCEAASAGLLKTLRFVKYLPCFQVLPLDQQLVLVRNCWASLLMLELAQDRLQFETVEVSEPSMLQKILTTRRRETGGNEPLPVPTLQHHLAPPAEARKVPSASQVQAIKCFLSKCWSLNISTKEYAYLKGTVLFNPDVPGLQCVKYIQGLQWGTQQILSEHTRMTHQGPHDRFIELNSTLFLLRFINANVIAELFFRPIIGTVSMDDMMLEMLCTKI
AHR act cf – AHR activators, confirmation, cell-based, luminescence, luciferase reporter, human. shares compounds with AHR activator. 2,300 tested, 87% active. activation, % at 9 µM. human cells, AHR-responsive luciferase reporter; in the data active = activation above about 49%;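 note: HepG2 hepatoma cells carrying a DRE-driven firefly luciferase reporter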
PXR counter – human PXR activators, counter-screen for AHR activator project, cell-based, luciferase luminescence; shares compounds with AHR activator; cell-based PXR reporter; activation, % at 11.6 µM; 2,300 tested, 88% active; AID 434939, 2010; in the data active = activation above about 11%;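 note: human hepatoma DPX-2 cells expressing full-length human PXR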
Large screens that a line does not name were inactive (follow-up assays come after a bar, where shown).

CSc1nsc(SCC(=O)Nc2nc3ccccc3s2)n1	AHR activator 79.7 | AHR act cf 52.5 | PXR counter 13.0
O=C(CN1CCCCC1)Nc1nnc(-c2ccccc2)s1	AHR activator 109 | AHR act cf 132 | PXR counter 27
O=C(c1ccccn1)N1N=C2/C(=C/c3ccc(F)cc3)CCCC2C1c1ccc(F)cc1 (stereo not drawn)	AHR activator 94 | AHR act cf 95 | PXR counter 49
O=C(Nc1ccccc1C(=O)Nc1ccccc1)c1ccccc1F	AHR activator 83 | AHR act cf 65 | PXR counter 41
Cn1ccs/c1=N\C(=O)Nc1cccc(C(F)(F)F)c1	AHR activator 106 | AHR act cf 111 | PXR counter 60
C=CCn1c(=O)c(C(=O)Nc2ccccc2C)c(O)c2ccccc21	none (no result: AHR activator)
Brc1cccc(-c2nnc(SCc3nc4ccccc4[nH]3)o2)c1	AHR activator 92 | AHR act cf inactive | PXR counter 29
Cc1cc(-c2nnc(SCC(=O)Nc3ccc(Br)cc3F)n2N)n[nH]1	none
NC(=S)N/N=C/c1ccc2cccc(OCc3ccccc3)c2n1	none
OCCNc1ncnc2c1ncn2[C@H]1CN(Cc2ccco2)C[C@@H](CO)O1	none (no result: AHR activator, DAX1 inh-2)
COc1ccc(S(=O)(=O)NNC(=O)c2cc3c4ccccc4n(C)c3s2)cc1	AHR activator 110.1 | AHR act cf 98.4 | PXR counter 245.8
Cc1cccc2nc(C(=O)Nc3cc(Cl)ccc3-n3cncn3)cn12	AHR activator 88 | AHR act cf 88 | PXR counter 30
CCOc1ccc(NC(=O)CN2C(=O)CSC2=O)cc1	none
COc1ccc(Br)cc1C(=O)Nc1cc(C)cc(C)c1	AHR activator 113.4 | AHR act cf 100.3 | PXR counter 18.2
CCCN(CCC)CC(O)Cn1cc(/C=C/C(=O)c2ccccc2)c2ccccc21 (stereo not drawn)	none (no result: AHR activator)
CCC(=O)Nc1nc(-c2ccccc2)ns1	AHR activator 102 | AHR act cf 84 | PXR counter 32
Cc1noc(C)c1NC(=O)Nc1ccc2c(c1)CC(=O)N([C@H](C)CO)C[C@@H](C)[C@H](CN(C)CC1CCCCC1)O2	none
CC(=O)Nc1cc(-c2ccc(Cl)cc2)[nH]n1	AHR activator 95.3 | AHR act cf 160.4
Cc1oc(-c2cccc(Cl)c2)nc1CS(=O)(=O)CC(=O)NCc1ccco1	none
COc1cccc(NC(=O)C2(C)CCN2C(=O)Cc2ccc(-c3ccccc3)cc2)c1 (stereo not drawn)	none (no result: AHR activator, DAX1 inh-2)
O=C(NCc1cccnc1)c1ccc(-c2ccccc2[N+](=O)[O-])o1	AHR activator 86.6 | AHR act cf 94.7 | PXR counter 39.4
O=C(COc1ccccc1F)N1N=C(c2cccs2)CC1c1ccco1 (stereo not drawn)	none (no result: AHR activator)
Cc1ccc(NC(=S)Nc2cc(-c3ccccc3)[nH]n2)cc1Cl	AHR activator 94 | AHR act cf 103 | PXR counter 37
COc1cc2c(cc1OC)CN(C(=O)CNC(=O)c1ccc(OC(F)F)cc1)CC2	none (no result: AHR activator)
Fc1ccccc1/C=N/n1cc(-c2ccccc2)[nH]c1=S	AHR activator 86.6 | AHR act cf 112.5 | PXR counter 45.0
CCOC(=O)Cc1c(C)nc2c(-c3cccc(Br)c3)cnn2c1C	AHR activator 100 | AHR act cf 116 | PXR counter 21
